Molecules are shown by their SMILES. Results filed as inconclusive are left out. Values without a mark were called inactive. Active and inactive are the calls of the source. Calls come from the whole dose curve; as a rule, active = well fitted curve in the direction sought with a large enough effect; inconclusive = small, poorly fitted or top-dose-only effect, or another doubt; inactive = no such curve, though single readings can be large; an effect the other way counts as inactive or inconclusive.

The source of these data is PubChem BioAssay (NCATS).

In assay [1] the target is Cytochrome P450 3A7 (Homo sapiens) (UniProt P24462). In words: Cytochrome P450 family 3 subfamily A member 7 (CYP3A7) small molecule antagonists: luciferase biochemical qHTS assay (AID 1963596). Note: % is set by controls: 0 for no effect and ±100 for the full control effect; nearly all actives have a fitted effect of over 40% in size. Summed up: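 Enzyme-substrate mix + cpd (DMSO), 10 min RT; + NADPH regen system, 1 h RT; + luciferin detection reagent, 20 min RT; luminescence read. Proluciferin substrate, P450-Glo format, 1536-well qHTS.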

A short description of assay [2]: Cellular viability qHTS for adrenocortical cancer (ACC) cell line NCI-H295R (AID 1963990).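 Note: 0% = DMSO only wells and -100% = full killing with cytotoxic reference compound; nearly all actives have a fitted effect of over 60% in size.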 Summed up: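 Readout: CellTiter-Glo luminescence, 20 min RT. Exposure: 48 h, 37C/5% CO2. Cells: NCI-H295R, ITS-DMEM serum-free. Range: up to 46 uM. Analysis: 4PL fit, IC50 plus efficacy.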
On the technique in general: qHTS replaces the single test concentration by a dilution series.

Assay [3] is described as follows: Viability qHTS for spleen associated tyrosine kinase inhibitor (SYKi) naive MV4-11 cells (AID 1963823). Note: nearly all actives have a fitted effect of over 40% in size. Note: potency is the fitted concentration of half-maximal effect. Summed up:
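SYKi-naive MV4-11 AML cells, 500 per well, were exposed to library compounds for 72 hr at 37 C, 5% CO2. Viability was then read by CellTiter-Glo luminescence after 10 min at room temperature.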

Assay [4] can be described thus: Quantitative highthroughput screen to assess conditional lethalithy of NOMO1 cells grown in RPMI1640 with untreated serum (RPMI+s) (AID 1963876).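 Note: 100% = DMSO wells and 0% = empty wells without cells; nearly all actives have a fitted effect of over 35% in size.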 Summed up:
(§1)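 Each medium arm—HPLM with 10% dialyzed FBS, or RPMI1640 with 5 mM glucose and 10% untreated or dialyzed FBS—was screened against an 11-point, 3-fold compound titration for 48 h at 37 °C, with CellTiter-Glo luminescence as endpoint.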

Assay [5] can be described thus: Quantitative highthroughput screen to assess conditional lethalithy of NOMO1 cells grown in RPMI1640 with dialyzed fetal bovine serum (RPMI+ds) (AID 1963877).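 Note: series mostly up to about 46 µM; 100% = DMSO control wells and 0% = empty wells; nearly all actives have a fitted effect of over 30% in size.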 Summed up: as §1
The nature of assay [6]: Quantitative highthroughput screen to assess conditional lethalithy of NOMO1 cells grown in Human Plasma-Like Medium with dialyzed fetal bovine serum (HPLM+ds) (AID 1963878).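 Note: 100% = DMSO wells and 0% = empty wells on each plate; nearly all actives have a fitted effect of over 35% in size.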 Summed up: as §1
The nature of assay [7]: Quantitative highthroughput screen to assess conditional lethalithy of P12 Ichikawa cells grown in Human Plasma-Like Medium with dialyzed fetal bovine serum (HPLM+ds) (AID 1963879). Note: series mostly up to about 46 µM; nearly all actives have a fitted effect of over 35% in size. To be noted: Potency: viability. Summed up: as §1
A short description of assay [8]: Quantitative highthroughput screen to assess conditional lethalithy of P12 Ichikawa cells grown in RPMI1640 with dialyzed fetal bovine serum (RPMI+ds) (AID 1963880).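 Note: 100% = DMSO wells and 0% = empty wells on each plate; nearly all actives have a fitted effect of over 35% in size.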 To be noted: Potency: P12-Ichikawa viability. Summed up: as §1
Assay [9] is described as follows: Quantitative highthroughput screen to assess conditional lethalithy of P12 Ichikawa cells grown in RPMI1640 with untreated serum (RPMI+s) (AID 1963881). Conditions: Potency: viability. Summed up:
as §1

Assay [10] can be described thus: Quantitative highthroughput screen to assess conditional lethalithy of SEM cells grown in Human Plasma-Like Medium with dialyzed fetal bovine serum (HPLM+ds) (AID 1963882). Summed up: as §1
Assay [11] is described as follows: Quantitative highthroughput screen to assess conditional lethalithy of SEM cells grown in RPMI1640 with unreated serum (RPMI+s) (AID 1963883). Summed up: as §1
Assay [12] in a line: Cellular viability qHTS for adrenocortical cancer (ACC) cell line SW-13 (AID 1963989).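 Note: cells grown in serum-free medium with ITS supplement; % is set by controls: 0 for no effect and ±100 for the full control effect; nearly all actives have a fitted effect of over 65% in size.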 Conditions: SW-13 ACC cells viability, CellTiter-Glo, 48 h; activity (max response): hits give low values. Summed up: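 Compound titrations (up to 46 uM final, in DMSO) were applied to SW-13 cells for 48 h at 37C/5% CO2. Reading used CellTiter-Glo after 20 min at room temperature; fitted curves yielded IC50 and efficacy.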

A short description of assay [13]: Viability qHTS for spleen associated tyrosine kinase inhibitor (SYKi) drug resistant MV4-11 cells (AID 1963824). Note: nearly all actives have a fitted effect of over 35% in size. Note: potency is the fitted concentration of half-maximal effect. Summed up:
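SYK inhibitor-resistant MV4-11 AML cells, 500 per well, added to predispensed compounds and incubated 72 hr at 37 C, 5% CO2. Viability measured by CellTiter-Glo luminescence after 10 min at room temperature.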

Sequence of Cytochrome P450 3A7 (Homo sapiens) (P24462 whole entry, looked up): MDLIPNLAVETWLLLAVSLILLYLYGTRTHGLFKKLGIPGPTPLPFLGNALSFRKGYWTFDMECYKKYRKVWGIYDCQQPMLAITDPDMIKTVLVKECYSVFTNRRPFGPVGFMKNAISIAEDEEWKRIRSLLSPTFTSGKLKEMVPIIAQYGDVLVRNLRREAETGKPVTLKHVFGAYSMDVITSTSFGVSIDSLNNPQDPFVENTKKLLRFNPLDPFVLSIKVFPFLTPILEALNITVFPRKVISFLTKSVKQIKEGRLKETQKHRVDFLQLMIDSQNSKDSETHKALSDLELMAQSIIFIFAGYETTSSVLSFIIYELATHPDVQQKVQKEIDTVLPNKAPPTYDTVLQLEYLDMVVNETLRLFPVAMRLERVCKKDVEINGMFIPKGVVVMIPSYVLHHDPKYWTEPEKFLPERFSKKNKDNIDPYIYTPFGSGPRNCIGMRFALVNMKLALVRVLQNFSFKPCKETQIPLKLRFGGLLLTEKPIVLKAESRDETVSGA

Regarding `CCNCc1nc2c(N)nc3ccccc3c2n1CC(C)(C)O`, the Potency result in assay [1] and in assay [2] was “inactive” throughout.
Turning to `CNc1nc(C)nc(N[C@H]2CCC[C@@H](C(=O)NCc3ccc(C#N)cc3C(F)(F)F)C2)n1`, the Potency entry in assay [1] and in assay [2] was “inactive” in each case.
In the case of `CN(C)CCCCC(=O)Nc1ccc(NC(=S)NC(=O)c2ccc(C(C)(C)C)cc2)cc1`, in [3], the Potency was 1.3 µM (active).
The same measure, in the same setting: next, `CCn1cc(NC(=S)Nc2cc(Cl)ccc2OC)c(C(N)=O)n1`: “inactive”.
For the molecule `CO/N=C(/C(=O)N[C@@H]1C(=O)N2C(C(=O)O)=C(Cn3nnc(C)n3)CS[C@H]12)c1csc(N)n1`, the Potency entry in [1] and in [2] was “inactive” in each case.
For the molecule `NS(=O)(=O)c1ccc(N2CCN(CC[C@@H]3OCCc4ccccc43)CC2)cc1`, in [3], the Potency was 11.6 µM (active).
Still for that read-out and setting: next, `CC(C)=CCc1ccc(Oc2c(O)cc(C)cc2CO)c(C(=O)O)c1O`: “inactive”; `COc1cc(C)c(C(=O)O[C@H]2[C@@H](OC(C)=O)[C@H](n3ccc(=O)[nH]c3=O)O[C@@H]2CO)c(OC)c1`: “inactive”; `C[C@@H]1O[C@@H](O[C@H]2[C@H](O)[C@@H](O)[C@H](O[C@H]3[C@H](O[C@H]4CC[C@@]5(C)C(=CC[C@@H]6C5CC[C@]5(C)[C@@H]7[C@H](C[C@@H]65)O[C@]5(CC[C@@](C)(CO[C@@H]6O[C@H](CO)[C@@H](O)[C@H](O)[C@H]6O)O5)[C@H]7C)C4)O[C@H](CO)[C@@H](O)[C@@H]3O)O[C@@H]2CO)[C@H](O)[C@H](O)[C@H]1O` (stereo not given in full): 0.618 µM (active).
Regarding `Oc1ccccc1C=NCc1ccccc1`, the Potency entry in [1] and in assay [2] was “inactive” throughout.
In the case of `CC(C)C[C@@H](N)C(=O)N[C@H]1C(=O)N[C@@H](CC(N)=O)C(=O)N[C@H]2C(=O)N[C@H]3C(=O)N[C@H](C(=O)N[C@H](C(=O)O)c4cc(O)cc(O)c4-c4cc3ccc4O)[C@H](O)c3ccc(c(Cl)c3)Oc3cc2cc(c3O[C@@H]2O[C@H](CO)[C@@H](O)[C@H](O)[C@H]2O[C@H]2C[C@](C)(N)[C@H](O)[C@H](C)O2)Oc2ccc(cc2Cl)[C@H]1O`, the Potency result in assay [3] is “inactive”.
With `C/C=C(\C)C(=O)OC[C@H]1O[C@@H](O[C@H]2[C@@H](O[C@H]3O[C@H](CO)[C@@H](O)[C@H](O)[C@H]3O[C@@H]3O[C@H](CO)[C@@H](O)[C@H](O)[C@H]3O)O[C@H](COC(=O)/C(C)=C/C)[C@@H](O)[C@@H]2O)[C@H](O)[C@@H](O)[C@@H]1O`, the viability (% of control) in assay [3] was 81.8% [at 9.25 µM].
Turning to `C=C1CC2[C@]3(C)C(=C(O)C(=O)[C@@]2(C)[C@]2(C(=O)OC)C(=O)C(C)OC(=O)[C@@]12C)C(C)(C)C(=O)CC3O` (stereo not given in full), the Potency result in [3] was “inactive”.
As for `Cn1c(CNc2ccc(C(=N)N)cc2)nc2cc(C(=O)N(CCC(=O)O)c3ccccn3)ccc21`, the Potency result in [4], in assay [5], in assay [6], in assay [7], in [8] and in assay [9] was “inactive” in each case. For the same molecule, the Potency result in [10] and in [11] was “inactive” in each case. Moreover, the activity (max response) in [12] was 9.7%. Also, in assay [2], the activity change, negative = viability loss is 15.5% [at 0.587 µM].
Regarding `CC[C@H](Nc1ncnc2nc[nH]c12)c1nc2cccc(F)c2c(=O)n1-c1ccccc1`, the activity (max response) in assay [12] was -2.88%.
For the molecule `CC1=CC(=O)CC(C)(C)[C@H]1/C=C/C(CO)O[C@@H]1O[C@H](CO)[C@@H](O)[C@H](O)[C@H]1O` (stereo not given in full), the Potency entry in assay [3] and in assay [13] was “inactive” throughout.
In the case of `CC1(C)CC[C@]2(C(=O)O)[C@H](O)C[C@]3(C)C(=CCC4[C@@]5(C)CC[C@H](O[C@@H]6OC[C@@H](O)[C@H](O)[C@H]6O)[C@@](C)(C(=O)O)C5CC[C@]43C)[C@@H]2C1` (stereo not given in full), the Potency result in [3] and in [13] was “inactive” in each case.
Consider `COc1ccc(S(=O)(=O)N[C@@H](CNc2nc(C)nc(N3CCC(c4ccc5c(n4)NCCC5)CC3)c2C)C(=O)O)cc1`, for which the Potency result in assay [3] and in assay [13] was “inactive” throughout.
Turning to `C=C[C@]1(C)C=C2CCC3C(C)(CCC[C@@]3(C)C(=O)O)C2CC1` (stereo not given in full), the Potency result in assay [3] and in assay [13] was “inactive” each time.
Take `C=C1C(=O)O[C@H]2CC(=C)[C@H]3CC[C@@](C)(O)[C@@H]3CC12` (stereo not given in full): the Potency in assay [3] was 6.51 µM (active); in [13], 4.11 µM (active).
Take `CC1CCC2(C(=O)OC3OC(COC4OC(CO)C(O)C(O)C4O)C(O)C(O)C3O)CCC3(C)C(=CCC4C5(C)CCC(O)C(C)(C(=O)O)C5CCC43C)C2C1(C)O` (stereo not given): the viability (% of control) in assay [3] is 98.4% [at 9.25 µM]. Moreover, the viability, % of control in assay [13] is 98.8% [at 9.25 µM].
Consider `O=C(OC[C@H]1O[C@@H](Oc2ccccc2COC(=O)C2(O)C=CCCC2O)[C@H](O)[C@@H](O)[C@@H]1O)c1ccccc1` (stereo not given in full), for which the Potency result in [3] and in assay [13] was “inactive” in each case.
Take `COc1ccc(-c2nc(-c3cc(C(F)(F)F)cc(C(F)(F)F)c3)n(Cc3ccc(C(N)=O)cc3)c2-c2ccc(OC)cc2)cc1`: the values for the Potency in assay [3] and in assay [13] were 7.31 µM (active) and 3.66 µM (active), respectively.
In the case of `C=C1C(=O)O[C@@H]2/C=C(\C)CC/C=C(\C)CC[C@@H]12`, the Potency in assay [3] was 7.31 µM (active); in assay [13], 2.59 µM (active).
Take `CC(C)=CCC[C@](C)(O)[C@H]1CC[C@]2(C)[C@@H]1[C@H](O)CC1[C@@]3(C)CC[C@H](O)C(C)(C)[C@@H]3[C@@H](O[C@@H]3O[C@H](CO)[C@@H](O)[C@H](O)[C@H]3O[C@@H]3O[C@H](CO)[C@@H](O)[C@H](O)[C@H]3O)C[C@]12C` (stereo not given in full): the Potency entry in assay [3] and in [13] was “inactive” throughout.
With `COC(=O)C1=C(C)NC(c2ncc(F)cc2F)=N[C@H]1c1ccc(F)cc1Cl`, the Potency in assay [3] is 20.9 µM (active); in assay [13] it was 9.34 µM (active).
